Source: PubChem BioAssay (National Center for Advancing Translational Sciences (NCATS))
The list is not random: actives were taken first. Their share in the collection is about 19%.
DT40 TDP1 CPT – growth inhibition of DT40 Tdp1-/-;hTDP1 cells with camptothecin (screen for TDP1 inhibitors). chicken DT40 Tdp1-/-;hTDP1 cells + 20 nM CPT, ATP luminescence, 48 h. Potency, µM (series often up to 46.2 µM), without a hit: at the top dose activity change, negative = growth inhibition, hits mostly inhibitors. 12% of 420,000 active; also: potency is read from the fitted curve at half-maximal effect; % is scaled to controls: 0 for no effect and ±100 for the full control effect; nearly all actives have a fitted effect of over 55% in size
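Cell growth measured by CellTiter-Glo luminescence after a minimum 48 h, 37 C compound exposure with 20 nM CPT in Tdp1-knockout DT40 cells stably expressing hTDP1, seeded 400/well; qHTS titration format.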
MCF10A rereplic – DNA re-replication induction in MCF 10a cells. Potency, µM (highest dose often 46.1 µM), for inactives: at the highest dose activity, positive = re-replication, actives largely listed as activators. MCF 10A DNA re-replication, Hoechst nuclear intensity, 48 h. 2.9% of 350,000 active; also: potency is read from the fitted curve at half-maximal effect; % of control where 0% means no effect; nearly all actives have a fitted effect of over 50% in size
DT40 TDP1 no CPT – qHTS for Inhibitors of human tyrosyl-DNA phosphodiesterase 1 (TDP1): qHTS in cells in absence of CPT | DT40 Tdp1-/- hTDP1 cells, no CPT, ATP luminescence, 48 h | Potency, µM (doses to about 46.2 µM), for the others: top-dose activity change, negative = growth inhibition, actives largely listed as inhibitors | 15% of 420,000 active; also: potency is read from the fitted curve at half-maximal effect; % is scaled to controls: 0 for no effect and ±100 for the full control effect; nearly all actives have a fitted effect of over 55% in size
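Chicken DT40 Tdp1-/- cells stably complemented with human TDP1 were seeded at 400 cells/well with DMSO in place of 20 nM camptothecin. After compound pinning, cells grew at least 48 hr at 37 °C; viability read by CellTiter-Glo luminescence.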
IL1B secr inh – inhibitors of inflammasome signaling (IL-1 beta secretion) | AID 743279 | activity change, % at 57.5 µM | 4.7% of 360,000 active | THP-1 LPS/ATP IL-1B secretion, AlphaLISA, 16 h; stronger effect = lower value; in the data active = activity change below about -50%; inconclusive = mostly about -30% to -49%; also: % is scaled to controls: 0 for no effect and ±100 for the full control effect
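THP-1 cells pretreated 1 hr with compounds (up to 57.5 uM final), then stimulated with LPS (250 ng/mL final) plus ATP (1.25 mM final); secreted IL-1B measured by AlphaLISA after 16 hr, decreased signal indicating inhibition.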
SW480 rereplic – DNA re-replication induction in SW480 cells; SW480 DNA re-replication, Hoechst DNA content imaging, 48 h; 1.8% of 340,000 active; Potency, µM (doses to about 46.1 µM), for the others: at the highest dose re-replication activation, usual class: activators; AID 624297; also: potency is read from the fitted curve at half-maximal effect; % of control where 0% means no effect; nearly all actives have a fitted effect of over 55% in size
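Cells (250 per well) received 23 nL compound or DMSO by pin tool and were kept 48 hr at 37 C, 5% CO2. Nuclei were then stained with Hoechst for 40 min and scanned for DNA content.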
BCR signal inh – chronic active BCR signaling inhibition; ABC-DLBCL IkBa-CBG/CBR reporter, luminescence ratio, 4 h; Potency, µM (highest dose often 46.1 µM), for the others: top-dose activity change, negative = inhibition, hits mostly inhibitors; 0.05% of 340,000 active; active = well fitted inhibition curve with a large enough effect in the signal ratio, with a control signal flat, not every such curve was filed as active; inconclusive = small, poorly fitted or top-dose-only effect, or effect the other way, or a change in a side signal; the % refers to the signal ratio;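 also: potency is read from the fitted curve at half-maximal effect; plate controls were basal doxycycline-induced cells for no effect and cells given 10 µM MG132 for full effect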
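Cell line TMD8 (human ABC DLBCL), stably expressing tet-inducible CBG68-IkBa fusion and CBR; IMDM/0.5% FBS; cpd up to 46 uM; dox induction, 4 h, 37C/5% CO2; dual luminescence; green/red ratio; MG132 control.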
Active calls of the source: *. Unless noted, calls follow the shape of the dose curve; as a rule, active = well fitted curve in the direction sought with a large enough effect; inconclusive = small, poorly fitted or top-dose-only effect, or another doubt; inactive = no such curve, though single readings can be large; an effect the other way counts as inactive or inconclusive.

Screening CCCC[C@@H]1CNC(=O)C(=O)N1CCCCC1CCCCC1 returned DT40 TDP1 CPT inconclusive, DT40 TDP1 no CPT inconclusive and IL1B secr inh 0.
Screening Cc1cc(C)c2nc(NC(=O)c3ccc(OCC4CCCO4)cc3)sc2c1 (centres undefined) returned DT40 TDP1 CPT inconclusive, MCF10A rereplic -17%, DT40 TDP1 no CPT 21µM*, IL1B secr inh -16, SW480 rereplic -53% and BCR signal inh -8%.
`CN(CCc1ccccc1)c1cc2c(c3c1ccn3C)C1CCC2O1` (centres undefined) gave DT40 TDP1 CPT inconclusive, DT40 TDP1 no CPT inconclusive and IL1B secr inh -20.
CCOC(=O)c1c(NC(=O)COC(=O)/C=C/c2ccco2)sc2c1CC(C)(C)NC2(C)C was read as DT40 TDP1 CPT inconclusive, MCF10A rereplic 1%, DT40 TDP1 no CPT 5.8µM*, IL1B secr inh -68*, SW480 rereplic inconclusive and BCR signal inh 0%.
`CCOC(=O)C(=O)N(C)c1c(CC)nc2c(OCc3ccc(OC(F)F)cc3)cccn12` gave DT40 TDP1 CPT inconclusive, DT40 TDP1 no CPT -46% and IL1B secr inh 9.
For Cn1c(Oc2ccccc2)nc2c1c(=O)n(Cc1ccc(Cl)cc1Cl)c(=O)n2C the results were DT40 TDP1 CPT 15µM* and DT40 TDP1 no CPT 16µM*.
Screening CC(C)(C)NC(=O)C(c1ccncc1)N(Cc1ccco1)C(=O)c1ccc(-c2ccccc2)[nH]1 (centres undefined) returned DT40 TDP1 CPT inconclusive, MCF10A rereplic 21µM*, DT40 TDP1 no CPT inconclusive, IL1B secr inh 39, SW480 rereplic inconclusive and BCR signal inh inconclusive.
Cc1ccc(F)cc1NC(=O)CSc1nc(Nc2ccccc2)nc(N2CCOCC2)n1 was read as DT40 TDP1 CPT inconclusive, MCF10A rereplic 12%, DT40 TDP1 no CPT inconclusive, IL1B secr inh -13, SW480 rereplic -14% and BCR signal inh 1%.
CN1C(=O)c2ccccc2Sc2ccc(NC(=O)c3ccccc3F)cc21 was read as DT40 TDP1 CPT 18µM*, DT40 TDP1 no CPT 15µM* and BCR signal inh inconclusive.
COc1ccc(-c2onc(C)c2C)cc1S(=O)(=O)N1CCc2ccccc21 was read as DT40 TDP1 CPT 16µM* and DT40 TDP1 no CPT inconclusive.
Screening O=C1CN2CCC1C/C2=C\c1ccnc2c(Cl)cccc12 (centres undefined) returned DT40 TDP1 CPT inconclusive, MCF10A rereplic 23%, DT40 TDP1 no CPT inconclusive, IL1B secr inh 9, SW480 rereplic -2% and BCR signal inh -10%.
`CCn1c(=NC(=O)CS(=O)(=O)c2ccc(C)cc2)sc2cccc(OC)c21` gave DT40 TDP1 CPT inconclusive, MCF10A rereplic inconclusive, DT40 TDP1 no CPT 16µM*, IL1B secr inh -8, SW480 rereplic 3% and BCR signal inh 2%.
`O=C(c1ccc2c(c1)OCO2)C1CCCN(Cc2ccc3nsnc3c2)C1` (centres undefined) gave DT40 TDP1 CPT -26%, MCF10A rereplic 13%, DT40 TDP1 no CPT -2%, IL1B secr inh -4, SW480 rereplic -8% and BCR signal inh 1%.
For CCc1ccc(-c2nc(CS(=O)CC(=O)NCCN3CCCCCC3)c(C)o2)cc1 (centres undefined) the results were DT40 TDP1 CPT inconclusive, MCF10A rereplic 12%, DT40 TDP1 no CPT inconclusive, IL1B secr inh -56*, SW480 rereplic 3% and BCR signal inh -8%.
